Reference: PubChem BioAssay (NCATS)
Results filed as inconclusive are left out. Activity calls are given as the source filed them. Calls come from the whole dose curve; as a rule, active = well fitted curve in the direction sought with a large enough effect; inconclusive = small, poorly fitted or top-dose-only effect, or another doubt; inactive = no such curve, though single readings can be large; an effect the other way counts as inactive or inconclusive.

How the values were obtained:
[1] = target: Glutathione peroxidase 1 (Homo sapiens) (UniProt P07203); test: Primary qHTS Assay for Inhibitors of Recombinant Selenoprotein Glutathione Peroxidase 1 (GPX1) (AID 1845191); note: nearly all actives have a fitted effect of over 65% in size
Chain of Glutathione peroxidase 1 (Homo sapiens) (P07203 whole entry, looked up): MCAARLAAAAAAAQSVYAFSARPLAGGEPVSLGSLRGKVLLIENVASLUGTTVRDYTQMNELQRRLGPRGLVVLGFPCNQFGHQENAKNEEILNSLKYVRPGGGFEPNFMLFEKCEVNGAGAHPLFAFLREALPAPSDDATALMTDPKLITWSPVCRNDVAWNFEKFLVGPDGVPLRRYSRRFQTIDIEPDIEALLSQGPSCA
How it was run: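 GPX1 10 nM, GR 100 nM, GSH 1 mM, NADPH 0.5 mM, CHP 0.5 mM (final). 30-min cpd preincubation, RT. Ex340/Em450 read t=0, t=15 min.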

[2] = target: Phospholipid hydroperoxide glutathione peroxidase GPX4 (Homo sapiens) (UniProt P36969); test: Primary qHTS Assay for Inhibitors of Recombinant Selenoprotein Glutathione Peroxidase 4 (GPX4) (AID 1845192); note: nearly all actives have a fitted effect of over 65% in size
Chain of Phospholipid hydroperoxide glutathione peroxidase GPX4 (Homo sapiens) (P36969 whole entry, looked up): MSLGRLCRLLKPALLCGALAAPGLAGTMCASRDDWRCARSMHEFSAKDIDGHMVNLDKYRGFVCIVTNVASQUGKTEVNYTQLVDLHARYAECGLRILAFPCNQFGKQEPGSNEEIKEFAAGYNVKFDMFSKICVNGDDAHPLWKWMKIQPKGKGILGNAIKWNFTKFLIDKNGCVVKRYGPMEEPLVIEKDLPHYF
How it was run: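 qHTS, GR-coupled: GPX4 200 nM + cpd 30 min RT → GSH 1 mM, NADPH 0.5 mM, GR 100 nM → CHP 0.5 mM start; fluor 340/450 at t0 and t15 min; no-enzyme wells as control.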

[3] = Primary fluorescence-based thiol-reactive (MSTI) qHTS assay for identification of artifact compounds. (AID 1845221);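 note: series mostly up to about 54 µM; thiol-reactive compounds lower the probe fluorescence signal; nearly all actives have a fitted effect of over 65% in size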
How it was run: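 Thiol-reactive compounds detected by quenching of 4 uM MSTI fluorescence (525/598 nm) after 1 h room-temperature dark incubation in PBS pH 7.4, 2% DMSO. qHTS titration; percent inhibition Hill-fitted against Acetyl-MSTI/MSTI controls.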

[4] = system: Nanoluciferase (engineered Oplophorus gracilirostris luciferase); test: Primary Nanoluciferase (NLuc) qHTS assay for identification of artifact compounds. (AID 1845222); note: series mostly up to about 54 µM
How it was run: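 Luminescence read-out of secreted NLuc in S16 cell conditioned medium (1:55); compounds tested with 15 min RT preincubation, then Nano-Glo substrate 1:100, 5 min. % inhibition vs no-enzyme and DMSO controls, 4-parameter Hill fit.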

[5] = Primary redox qHTS assay for identification of artifact compounds. (AID 1845223)
How it was run: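 Redox-cycling detection via DTT (250 uM final) oxidation coupled to Amplex Red (25 uM)/HRP (250 mU/mL) in HBSS. 15 min preincubation plus 30 min after DTT, room temperature. Ex/Em 525/598 nm; 4-parameter Hill fit against DMSO and 10 uM DA3003.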

Measured: Potency

Fc1ccc(CN2CCC(Nc3ccc(C(F)(F)F)nn3)CC2)cc1F
inactive: all assays above

O=C(Nc1ccc(Cl)cc1)Nc1cccc(-c2cccc(N3CCCC3)n2)c1
inactive: all assays above

CCCOc1ccc(S(=O)(=O)N2CCN(CCO)CC2)cc1-c1nc2c(CCC)cn(CC)c2c(=O)[nH]1
not listed: [5]
inactive: all other assays above

C=C1CCC[C@]2(C)CC/C(=C(/CO)C(=O)OC)C[C@@H]12
inactive: all assays above

Cn1c(=O)c2c(ncn2Cc2ccc(C(C)(C)C)cc2)n(C)c1=O
inactive: all assays above

COC1CCN(c2cccc(-c3cc(NC(C)=O)nc(-n4nc(C)cc4C)n3)n2)CC1
inactive: all assays above

Cc1nc(C#Cc2ccnc(Cl)c2)c(C)n1-c1ccc(OC(F)(F)F)cc1
inactive: all assays above

COc1ccccc1-c1ccc(-c2cn(C(=O)N3CCCCC3Cc3ccccc3)nn2)cc1 (centres undefined)
inactive: all assays above

O=C(Nc1nnc(-c2ccc3c(c2)OCCO3)o1)C1CCCCC1
inactive: all assays above
